Several values for one entry are separate records, joined by “and”; a condition that tells them apart may be missing. Identical values can stand only once. Unmarked numbers belong to inactive results. Records with an inconclusive call do not appear. Where a call stands in place of a potency, no number is given. Activity calls are given as the source filed them. Unless noted, the call rests on the fitted dose curve; in most records, active means well fitted curve in the direction sought with a large enough effect; inconclusive means small, poorly fitted or top-dose-only effect, or another doubt; inactive means no such curve, though single readings can be large; an effect the other way counts as inactive or inconclusive.
Experiments:
[1] = Cell Proliferation Assay against the TMD8 Cell Line (Caspase readout at 16 hrs) (AID 651712); further: potency means the concentration at half of the fitted maximal effect
How it was run: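 Caspase-Glo luminescence measured apoptosis after a 16 h, 37 C compound exposure of TMD8 cells (500 cells/well, 5% FBS RPMI). DMSO set 0% and bortezomib at 9.2 uM final set 100% activity.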

[2] = Cell Proliferation Assay against the TMD8 Cell Line (Caspase readout at 8 hrs) (AID 651713); further: potency means the concentration at half of the fitted maximal effect
How it was run: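 Apoptosis read-out: Caspase-Glo luminescence after 8 h compound exposure of TMD8 lymphoma cells at 37C, 5% CO2. Signals were normalized as percent activity between DMSO and bortezomib (9.2 uM final) controls.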

[3] = qHTS for small molecule inhibitors of Yes1 kinase: Counter Assay (AID 686950);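 further: no kinase present so only ADP-Glo detection of a fixed ADP amount is tested; luminescence from ADP-Glo reporting ADP in a fixed ATP and ADP mixture; series mostly up to about 77 µM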
How it was run: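 ADP-Glo luminescence read after a 60 min room-temperature incubation of compound with an ATP/ADP mix (0.08 mM/0.02 mM) and no kinase, following a 20 min compound preincubation. Signal scaled between ATP+ADP (max) and 0.1 mM ATP-only (min) wells; Tris pH 7.5, Mg2+, DTT.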

[4] = qHTS assay for small molecule agonists of the antioxidant response element (ARE) signaling pathway (AID 651741; active means well fitted activation curve with a large enough effect in the signal ratio; the % refers to the signal ratio; further: potency means the concentration at half of the fitted maximal effect)
How it was run: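 Beta-lactamase reporter under ARE control in HepG2 cells, 2,000 per well, was induced by 16 h compound treatment at 37 C. Read-out was fluorescence from LiveBLAzer B/G FRET substrate after 2 h at room temperature.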

[5] = qHTS assay for small molecule activators of the p53 signaling pathway (AID 651743; active means well fitted activation curve with a large enough effect in the signal ratio, not every such curve was filed as active; the % refers to the signal ratio; further: series mostly up to about 92 µM); conditions: HCT-116 p53RE-bla, beta-lactamase FRET ratio, 16 h; stronger effect = higher value
How it was run: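 After 16 hours compound treatment at 37 C, HCT-116 cells stably expressing p53RE-driven beta-lactamase were loaded with LiveBLAzer B/G FRET substrate for 2 hours at room temperature. Fluorescence intensity served as the p53 activation read-out.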

[6] = qHTS assay for environmental chemicals that activate the Aryl hydrocarbon Receptor (AhR) signaling pathway (AID 651777); conditions: 1A2-DRE human hepatoma cells, luciferase, 24 h; activation: stronger effect = higher value; further: nearly all actives have a fitted effect of over 15% in size
How it was run: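 Reporter gene assay: hepatoma cells with DRE/CYP1A2-luciferase, 24 hr compound incubation at 37 C, 5% CO2, luminescence after One-Glo (30 min, RT).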

[7] = molecular target: Peroxisome proliferator-activated receptor alpha (Homo sapiens) (UniProt Q07869); assay: qHTS assay for small molecule agonists of the peroxisome proliferator-activated receptor alpha (PPARalpha) signaling pathway (AID 651778); conditions: PathHunter PPARalpha complementation, chemiluminescence, 6 h; stronger effect = higher value
How it was run: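 Chemiluminescence from complemented enzyme reported PPARalpha activation in cells after 6 hr of compound treatment at 37 C. The detection reagent was incubated for 60 min at room temperature, and compounds were scored as agonists.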

[8] = molecular target: Arylsulfatase A (Homo sapiens) (UniProt P15289); assay: qHTS screen for enhancers of Arylsulfatase A (ASA1): LOPAC Validation Assay (AID 720538); conditions: outcome: dose series up to 57.5 µM
How it was run: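 SV40-transformed fibroblasts from an MLD patient (ASA-I179S) were treated with compound for 48 h at 37 C. They were then lysed with 0.5 mM pNCS substrate (final) for 14 h at room temperature and stopped with NaOH; signal read by fluorescence (Ex 525/Em 598 nm), with increase denoting enhanced activity.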

[9] = qHTS for compounds that reverse cellular toxicity of Amyloid beta (A-beta) peptide in yeast: LOPAC Validation Assay (AID 720559)
How it was run: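 Yeast expressing toxic A-beta grown with pinned compounds at 30 C for 48 hr. Growth measured as absorbance at 600 nm; data normalized to DMSO and to an equimolar FeCl3/clioquinol mixture as positive control.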

[10] = qHTS for Activators of Parkin Expression: LOPAC Validation Assay (NLuc Reporter) (AID 720572)
How it was run: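 Compound effects on Parkin promoter activity were measured as NanoLuc luminescence after 24 h at 37 C. The neuronal reporter line also carried FLuc, which was read first. LOPAC compounds were tested at 7 concentrations, with normalization to DMSO (0%) and positive control (100%).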

[11] = qHTS for Activators of Parkin Expression: LOPAC Validation Assay (FLuc Reporter) (AID 720573)
How it was run: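 Neuronal cell line stably expressing FLuc/NLuc coincidence reporter under the Parkin promoter, 1,500 cells/well, dosed 24 h after seeding in 7-point series for 24 h at 37 C. FLuc luminescence read; normalized to DMSO and positive control (100%).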

[12] = qHTS assay for small molecule agonists of the antioxidant response element (ARE) signaling pathway measured by Nrf2-dependant transcriptional activity (AID 720636; active means well fitted curve in the direction sought with a large enough effect in the repeat runs; an effect the other way counts as inactive or inconclusive;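 further: HepG2 cells with an ARE-driven luciferase reporter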)
How it was run: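 Nrf2-dependent transcription is measured in ARE-luc HepG2 cells: compound is applied for 16 hr at 37 C after a 6 hr attachment period, and luciferase activity is quantified by luminescence using ONE-Glo.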

[13] = qHTS assay for small molecule agonists of the antioxidant response element (ARE) signaling pathway measured by Nrf2-dependant transcriptional activity - cell viability counter screen (AID 720653; active means well fitted curve in the direction sought with a large enough effect in the repeat runs; an effect the other way counts as inactive or inconclusive); conditions: ARE-bla HepG2 viability, CellTiter-Glo ATP luminescence, 16 h; max response: stronger effect = lower value
How it was run: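 Cytotoxicity counter screen: intracellular ATP quantified by CellTiter-Glo luminescence in the same ARE-bla HepG2 plates, after 16 h compound exposure and a 2 h beta-lactamase substrate step.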

[14] = molecular target: Hexokinase-4 (Homo sapiens) + Glucokinase regulatory protein (Homo sapiens) (UniProt P35557+Q14397); assay: qHTS assay for inhibitors of recombinant human GCK-GKRP interaction: Diaphorase-coupled assay (AID 743205)
How it was run: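 Compounds pre-incubated 20 min with substrate, then 10 nM GST-GCK with 10 nM FLAG-GKRP added. GCK activity coupled via G6PDH and diaphorase to resorufin (5 mM glucose, 0.4 mM ATP, 0.15 mM NADP+, pH 7.6), read kinetically over 30 minutes at Ex 525/Em 590 nm.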

[15] = molecular target: Tumor necrosis factor (Homo sapiens) (UniProt P01375); assay: qHTS assay to identify small molecules that stimulate Tumor Necrosis Factor-alpha (TNF-alpha) secretion (AID 651757; active means well fitted curve in the direction sought with a large enough effect in the signal ratio; the % refers to the signal ratio)
How it was run: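 Secreted TNF-alpha quantified by TR-FRET sandwich of two labeled anti-TNF-alpha antibodies, incubated 3 hr at room temperature. Preceded by 17 hr, 37 C compound treatment of THP-1 cells at 3000 cells/well.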

[16] = qHTS assay for small molecule antagonists of the retinoid-related orphan receptor gamma (ROR-gamma) signaling pathway - cell viability counter screen (AID 720652; active means well fitted curve in the direction sought with a large enough effect in the repeat runs; an effect the other way counts as inactive or inconclusive;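 further: CHO reporter cells with doxycycline-induced ROR-gamma expression; series mostly up to about 92 µM; compound exposure lasted 16 hr before ATP read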)
How it was run: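 Cytotoxicity counter screen: intracellular ATP (CellTiter-Glo luminescence) measured in the doxycycline-induced CHO RORE-luciferase reporter line after 16 hr compound exposure at 37 C, 5% CO2.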

Peroxisome proliferator-activated receptor alpha (Homo sapiens), sequence (Q07869 whole entry, looked up): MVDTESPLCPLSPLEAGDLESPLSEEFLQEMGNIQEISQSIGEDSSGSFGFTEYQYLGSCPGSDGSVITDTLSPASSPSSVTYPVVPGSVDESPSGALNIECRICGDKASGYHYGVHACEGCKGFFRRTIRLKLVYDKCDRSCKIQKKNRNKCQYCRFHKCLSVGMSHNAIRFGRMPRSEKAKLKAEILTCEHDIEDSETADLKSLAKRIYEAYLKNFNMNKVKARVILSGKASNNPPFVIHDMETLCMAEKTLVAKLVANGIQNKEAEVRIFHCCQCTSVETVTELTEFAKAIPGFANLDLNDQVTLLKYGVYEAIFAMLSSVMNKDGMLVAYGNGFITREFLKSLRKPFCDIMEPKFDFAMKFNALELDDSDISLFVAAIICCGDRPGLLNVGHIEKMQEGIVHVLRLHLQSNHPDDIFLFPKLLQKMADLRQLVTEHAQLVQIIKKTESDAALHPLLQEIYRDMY
Hexokinase-4 (Homo sapiens) + Glucokinase regulatory protein (Homo sapiens), sequence (P35557 whole entry, looked up): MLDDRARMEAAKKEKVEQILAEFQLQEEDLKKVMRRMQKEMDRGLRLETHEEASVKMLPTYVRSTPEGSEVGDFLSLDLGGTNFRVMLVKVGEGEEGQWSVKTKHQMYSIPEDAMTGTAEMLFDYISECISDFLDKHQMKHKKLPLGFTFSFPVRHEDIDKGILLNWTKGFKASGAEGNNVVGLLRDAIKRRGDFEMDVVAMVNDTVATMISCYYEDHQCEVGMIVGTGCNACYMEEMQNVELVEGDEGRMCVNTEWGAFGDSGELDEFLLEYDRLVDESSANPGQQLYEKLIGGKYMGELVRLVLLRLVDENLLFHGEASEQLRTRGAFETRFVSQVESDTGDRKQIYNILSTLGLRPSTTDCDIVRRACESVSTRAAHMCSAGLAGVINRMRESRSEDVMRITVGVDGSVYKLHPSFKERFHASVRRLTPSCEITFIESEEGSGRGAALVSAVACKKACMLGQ
Hexokinase-4 (Homo sapiens) + Glucokinase regulatory protein (Homo sapiens), sequence (Q14397 whole entry, looked up): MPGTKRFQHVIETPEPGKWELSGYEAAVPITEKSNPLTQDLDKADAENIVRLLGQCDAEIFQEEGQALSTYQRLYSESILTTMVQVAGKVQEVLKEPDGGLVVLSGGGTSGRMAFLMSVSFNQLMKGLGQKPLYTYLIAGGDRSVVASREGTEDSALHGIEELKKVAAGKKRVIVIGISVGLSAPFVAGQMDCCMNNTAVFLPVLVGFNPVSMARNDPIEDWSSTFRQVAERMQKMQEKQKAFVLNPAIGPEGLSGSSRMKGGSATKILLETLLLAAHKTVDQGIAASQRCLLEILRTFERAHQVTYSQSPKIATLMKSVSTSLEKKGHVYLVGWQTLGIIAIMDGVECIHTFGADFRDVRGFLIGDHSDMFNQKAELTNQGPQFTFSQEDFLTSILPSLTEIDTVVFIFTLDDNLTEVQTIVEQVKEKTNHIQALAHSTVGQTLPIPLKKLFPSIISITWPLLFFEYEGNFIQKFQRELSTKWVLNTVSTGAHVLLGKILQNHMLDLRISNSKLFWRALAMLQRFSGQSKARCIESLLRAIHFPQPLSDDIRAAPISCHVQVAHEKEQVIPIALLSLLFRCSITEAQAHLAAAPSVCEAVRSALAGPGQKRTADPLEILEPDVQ
Arylsulfatase A (Homo sapiens), sequence (P15289 whole entry, looked up): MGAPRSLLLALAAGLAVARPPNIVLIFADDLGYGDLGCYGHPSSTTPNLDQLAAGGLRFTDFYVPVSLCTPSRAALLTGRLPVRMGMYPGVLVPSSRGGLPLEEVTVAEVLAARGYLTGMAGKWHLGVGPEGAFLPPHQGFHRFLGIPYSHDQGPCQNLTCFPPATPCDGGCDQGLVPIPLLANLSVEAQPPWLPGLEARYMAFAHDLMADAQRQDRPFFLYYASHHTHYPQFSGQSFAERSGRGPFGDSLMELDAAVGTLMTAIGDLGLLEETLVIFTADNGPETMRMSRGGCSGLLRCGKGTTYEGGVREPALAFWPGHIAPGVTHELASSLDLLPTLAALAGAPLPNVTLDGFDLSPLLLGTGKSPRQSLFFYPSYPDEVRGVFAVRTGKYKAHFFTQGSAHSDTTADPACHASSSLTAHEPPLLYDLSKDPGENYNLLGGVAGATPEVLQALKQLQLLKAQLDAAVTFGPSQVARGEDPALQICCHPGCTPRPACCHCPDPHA
Tumor necrosis factor (Homo sapiens), sequence (P01375 whole entry, looked up): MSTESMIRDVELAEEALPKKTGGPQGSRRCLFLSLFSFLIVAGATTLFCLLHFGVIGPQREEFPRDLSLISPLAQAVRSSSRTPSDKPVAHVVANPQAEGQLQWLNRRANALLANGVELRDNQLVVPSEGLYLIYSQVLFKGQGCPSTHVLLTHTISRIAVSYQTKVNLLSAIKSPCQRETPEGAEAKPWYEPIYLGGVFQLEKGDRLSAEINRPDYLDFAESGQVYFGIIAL

## CS(=O)c1ccc(-c2nc(-c3ccc(F)cc3)c(-c3ccncc3)[nH]2)cc1 (configuration not stated)
[1]
  Potency: inactive
[2]
  Potency: inactive
[3]
  outcome: inactive

## CCOc1ccc(Nc2nc(-c3c(C)nc4ccccn34)cs2)cc1
[1]
  Potency: 0.105 µM (active)
[3]
  outcome: inactive

## CC(=O)N(C)C1(c2ccccc2)CCN(CCC[C@]2(c3ccc(Cl)c(Cl)c3)CCCN(C(=O)c3ccccc3)C2)CC1
[1]
  Potency: 11.8 µM (active)
[3]
  outcome: inactive

## O=C(CCCCCCC(=O)Nc1ccccc1)NO
[1]
  Potency: 0.429 µM (active)
[2]
  Potency: inactive

## CC(C)(C)c1cc(C(=O)O)c(NC(=O)Nc2ccc3[nH]ncc3c2)s1
[1]
  Potency: inactive
[2]
  Potency: inactive
[3]
  outcome: inactive

## COc1cc2ncnc(-n3nc(-c4ccccn4)nc3N)c2cc1OC
[1]
  Potency: 16.6 µM (active)
[2]
  Potency: 20.9 µM (active)
[3]
  outcome: inactive

## O=C(Nc1cc(Cl)cc2c1[nH]c1cnccc12)c1cccnc1
[2]
  Potency: inactive
[3]
  outcome: inactive

## O=C(O)CCC1CCC(c2cc(F)ccc2F)(S(=O)(=O)c2ccc(Cl)cc2)CC1 (configuration not stated)
[1]
  Potency: inactive
[2]
  Potency: inactive
[3]
  outcome: inactive

## CC(C)(C)C(=O)Oc1ccc2c(c1)nc(NC(=O)c1cccc([N+](=O)[O-])c1)n2CCCO
[1]
  Potency: inactive
[2]
  Potency: inactive
[3]
  outcome: inactive

## CC(=O)N[C@@H](CS)C(=O)O
[4]
  Potency: inactive
[5]
  activation: 0.943%
[6]
  activation: -0.0175%
[7]
  max response: -0.248%
[8]
  outcome: inactive
[9]
  outcome: inactive
[10]
  Potency: inactive
[11]
  Potency: inactive
[12]
  Potency: inactive
[13]
  max response: 3.38%
[14]
  outcome: inactive

## Cn1cc(C=C2C(=O)Nc3cccnc32)c2ccccc21
[3]
  outcome: inactive

## CC(=O)O[C@]1(C(C)=O)CC[C@H]2[C@@H]3C=C(Cl)C4=CC(=O)[C@@H]5C[C@@H]5[C@]4(C)[C@H]3CC[C@@]21C
[4]
  Potency: 54.5 µM (active) and 42.2 µM (active)
[15]
  outcome: inactive
[6]
  activation: 1.28% and -0.271%
[7]
  max response: 0.54% and -4.74%
[8]
  outcome: inactive
[9]
  outcome: inactive
[10]
  Potency: inactive
[11]
  Potency: inactive
[12]
  Potency: inactive
[16]
  Potency: inactive
[13]
  max response: -29.6% and -20.9%
[14]
  outcome: inactive
